From PubChem BioAssay
Cy5 interf NS3h: Cy5 fluorescence interference, HCV helicase counter-screen; fluorescence interference ratio at 100 µM; 16,000 compounds, 6% hits; Cy5-dT15 DNA with NS3h; actives lie on both sides; signal over control mean, under 1 quenches;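 active = compound fluorescence over control fluorescence at most 0.8, a quencher, or at least a set upper limit, an enhancer; inactive = ratio between 0.8 and the set upper limit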
NS3h inh CB: blocks HCV NS3 helicase binding to DNA | inhibition, % at 100 µM | NS3h Cy5-dT15 DNA binding, fluorescence polarization | 16,000 compounds, 1.6% hits;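 active = inhibition above the average over every tested compound plus 3 SD, cut at about 40% in these data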
* = called active by the depositor. A selection: hits, their analogues and other compounds. The true share with any hit is near 7.6%.

SMILES | Cy5 interf NS3h | NS3h inh CB
Cc1ccccc1-c1nnc(NC(=O)Nc2ccc(Cl)c(Cl)c2)s1 | 1 | 4
O=C(c1cc2ccccc2o1)N1CCN(c2ccc([N+](=O)[O-])cc2)CC1 | 1 | 21
Clc1ccc(Cl)c(OCCOCCN2CCOCC2)c1 | 1.1 | -24
COC(=O)CN1C(c2cc(OC)c(OC)c(OC)c2)Nc2ccc(C)cc2C1c1ccccc1 (stereo not drawn) | 0.96 | 11
COc1ccc(/C=C2\C=C(c3ccc(Br)cc3)OC2=O)c(C)c1 | 1.1 | -5
COc1cc(/C=N\Nc2ccnc3cc(Cl)ccc23)ccc1O | 0.34* | -29
Cc1cc(C)c(OCC(=O)Nc2cccc3ccccc23)c(C)c1 | 1.1 | 12
CN(C)c1ccc(/C=N\NC(=O)/C(=C\c2ccc3c(c2)OCO3)NC(=O)c2ccccc2)cc1 | 1.1 | 24
COC(=O)c1ccccc1NC(=O)c1cc2nc(-c3ccccc3)cc(C)n2n1 | 0.73* | 14
O=c1cc(-c2ccccc2)nc2cc(-c3cccc(Cl)c3)[nH]n12 | 1.2* | -58
Cc1ccc(N2NC(=O)/C(=C/c3ccc(C)c([N+](=O)[O-])c3)C2=O)cc1Cl | 0.93 | 28
CC1CC(Nc2ccccc2)c2ccccc2N1C(=O)COc1ccc(Cl)cc1 (stereo not drawn) | 1 | 9
CC(=O)ON=C1c2cc(S(=O)(=O)N(C)C)ccc2-c2ccc(S(=O)(=O)N(C)C)cc21 | 0.61* | 13
O=C1NN(c2ccccc2)C(=O)/C1=C/c1ccc(-c2ccc(F)cc2)o1 | 0.99 | 7
O=C(O)CC(C(=O)O)c1c[nH]c2ccccc12 (stereo not drawn) | 1.1 | -5
CCCCCCN1C(=O)C(=O)C(=C(O)c2ccccc2)C1c1ccc(N(C)C)cc1 (stereo not drawn) | 1.1 | -4
CS(=O)(=O)N(CC(=O)Nc1cccc(C(F)(F)F)c1)c1cccc(Cl)c1 | 0.98 | 11
Cc1ccc(-c2cc(C(F)(F)F)n3nc(C(=O)OC(C)C)cc3n2)cc1 | 0.98 | 4
CC(=O)Nc1cccc(Oc2ccc3c(c2)C(=O)N(c2ccccc2)C3=O)c1 | 0.99 | 8
CCOC(=O)c1sc(NC(=O)c2ccc(OCC)c(Cl)c2)nc1C | 0.93 | 57*
O=C(Nc1ccccc1)c1ccc(-c2ccccc2)cc1 | 1.2* | 2
Cc1ccccc1NCn1c(=S)oc2ccccc21 | 0.65* | 13
COc1ccc(OC)c(NC(=O)CN(c2ccccc2)S(=O)(=O)c2ccccc2[N+](=O)[O-])c1 | 0.75* | 12
COC(=O)c1ccccc1NC(=O)CN(c1cccc(Br)c1)S(=O)(=O)c1ccccc1 | 1 | 11
CCOC(=O)c1ccc(-c2ccc(/C=C3/C(=O)NC(=O)N(c4ccccc4)C3=O)o2)cc1 | 0.92 | 24
SMILES | Cy5 interf NS3h | NS3h inh CB
CCOc1ccc(/C=N\N=C2\C(=O)Nc3ccccc32)cc1 | 0.96 | -10
CC(C)c1ccc(/C=C(\NC(=O)c2ccccc2)C(=O)NC2CCS(=O)(=O)C2)cc1 (stereo not drawn) | 0.86 | 10
NS(=O)(=O)c1ccc(N=Cc2ccc[nH]2)cc1 | 1.1 | 1
COc1cccc(-n2sc3c(c2=S)-c2cc(Cl)ccc2NC3(C)C)c1 | 0.93 | 16
O=C(c1ccccc1)c1ccc(N2CCN(C(=O)c3ccccc3)CC2)c(F)c1 | 0.98 | 16
O=C(c1ccccc1)N1CCN(C(=O)c2nn3c(C(F)(F)F)cc(-c4cccs4)nc3c2Br)CC1 | 0.71* | 10
Cc1cc([N+](=O)[O-])ccc1-c1ccc(CO)o1 | 0.92 | 1
CCOC(=O)C1=C(O)/C(=C/c2ccc(Cl)cc2)SC1=Nc1ccc(C)cc1 | 0.81 | -1
O=C1C2C3C=CC(C3)C2C(=O)N1c1ccc([N+](=O)[O-])cc1Br (stereo not drawn) | 0.99 | 4
CN(C)c1ccc(NC(=O)c2ccccc2F)cc1 | 0.99 | 8
CC(=O)c1ccc(NC(=O)c2ccc3c(c2)OCCO3)cc1 | 0.97 | -4
COc1ccc(N(CC(=O)Nc2ccc(Cl)cc2C)S(=O)(=O)c2ccc(C)c([N+](=O)[O-])c2)cc1 | 0.68* | 20
COc1ccc(N2C(=O)/C(=C3/C(=O)N(Cc4ccccc4F)c4ccccc43)SC2=S)cc1 | 1.2* | 7
COc1ccc(NC(=O)CN(c2cccc([N+](=O)[O-])c2)S(=O)(=O)c2ccccc2)cc1 | 1 | -2
COc1cc(NC(=O)c2ccc(Cl)cc2Cl)ccc1NC(=O)c1ccco1 | 0.93 | 22
COc1cc2c(cc1NS(=O)(=O)c1ccccc1)oc1ccccc12 | 0.95 | 10
Cc1ccc(C)n1-c1ccc(Br)cc1C(=O)O | 1.1 | 49*
C=CCN1C(=O)/C(=C/c2cccc(Br)c2)SC1=S | 0.94 | 0
Cc1ccc(S(=O)(=O)Nc2ccc(S(=O)(=O)NC(=O)C3CCCCC3)cc2)cc1 | 0.72* | 12
O=[N+]([O-])c1ccc2c(c1)C1C=CCC1C(c1cccc(Cl)c1Cl)N2 (stereo not drawn) | 0.97 | 7
O=Cc1ccc(/C=C2/SC(=S)N(Cc3ccccc3)C2=O)cc1 | 0.72* | 10
CC1CC/C(=C\C=C\N(C)C)C(=O)/C1=C/C=C/N(C)C (stereo not drawn) | 0.72* | 28
O=C(O)c1cnn2c1NC(c1ccc(Br)cc1)CC2C(F)(F)F (stereo not drawn) | 0.79* | -12
O=c1oc2c(F)c(F)c(F)c(F)c2c2[nH]ncc12 | 1 | -13
COc1ccc(CNC(=S)Nc2ccc(Cl)cc2Cl)cc1 | 1.1 | 28
SMILES | Cy5 interf NS3h | NS3h inh CB
CCOC(=O)c1ccc(N2NC(=O)/C(=C/c3cc(Br)ccc3O)C2=O)cc1 | 0.69* | -14
CCOc1ccc(NC(=S)NC(NC(=O)c2cc(OC)c(OC)c(OC)c2)C(Cl)(Cl)Cl)cc1 (stereo not drawn) | 0.96 | 13
COc1ccc(N2CCSC2c2ccco2)cc1 (stereo not drawn) | 1.1 | 9
COc1ccc(NC(=O)c2cnn3c2NC(c2ccco2)CC3C(F)(F)F)c(OC)c1 (stereo not drawn) | 1 | 10
COC(=O)c1cc(C(=O)NCc2ccc(OC)cc2)cc([N+](=O)[O-])c1 | 0.96 | 10
COc1ccc(-n2c(C)ccc2C)c(N)c1 | 0.92 | 6
C/C(=N/N=C(\C)c1cccs1)C1C(=O)c2ccccc2C1=O | 1 | 4
CCOc1ccc(N(CC(=O)NC2CCCCC2)S(=O)(=O)c2ccc(Cl)cc2)cc1 | 1.1 | 0
COc1ccccc1C(=O)Nc1ccc(-c2cc3ccccc3oc2=O)cc1 | 0.76* | -30
Cc1c(Br)c([N+](=O)[O-])nn1CC(=O)N1CCc2ccccc2C1 | 0.56* | 12
Cc1ccc2c(-c3ccc([N+](=O)[O-])cc3)cc(=O)[nH]c2c1 | 0.62* | 1
CC(=O)c1ccc(NC(=S)NC(NC(=O)c2ccc(Cl)cc2Cl)C(Cl)(Cl)Cl)cc1 (stereo not drawn) | 1 | 0
COc1ccc(OC)c(N(CC(=O)Nc2ccc(Br)cc2)S(C)(=O)=O)c1 | 1 | -1
COc1cc(-c2cc(C(F)(F)F)n3ncc(C(=O)NCc4cccnc4)c3n2)cc(OC)c1OC | 1.1 | -1
O=C(Nc1c(C(=O)N2CCN(Cc3ccccc3)CC2)cnn1-c1ccccc1)c1cccc(F)c1 | 1.3* | 7
O=C1c2[nH]nc(-c3ccccc3)c2C(c2cccc(F)c2)N1c1ccccc1 (stereo not drawn) | 0.99 | -2
CCOC(=O)c1c(-c2ccc(C)cc2)csc1NC(=O)C(C)(C)C | 0.69* | 19
O=C(Nc1ccc2ccccc2c1)c1ccc(-c2cccc(Cl)c2)o1 | 0.94 | 5
CCOC(=O)c1ccc(NC(=O)c2ccccc2Cl)cc1 | 0.97 | 18
COc1ccc(OC)c(C2NC(=S)NC(C)=C2C(=O)Nc2ccccc2Cl)c1 (stereo not drawn) | 1.1 | 15
